Screening results as filed in PubChem BioAssay.
In the library only some 2% were active in any assay of this set; here they are far more common.
Her2 expr inh – Her2 kinase expression inhibition | P04626 | SKBR-3 HER2 protein level, AlphaScreen, 18-24 h; active compounds read low | HER2 level % of control, % at 10 µM | 0.69% of 65,000 active | AID 645;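 active = HER2 level under 5% of the carrier-only control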;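 note: 100% = DMSO carrier and 0% = 500 nM PU-H71 HSP90 inhibitor; lower value means stronger loss of Her2 protein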
Target sequence (P04626 whole entry, looked up): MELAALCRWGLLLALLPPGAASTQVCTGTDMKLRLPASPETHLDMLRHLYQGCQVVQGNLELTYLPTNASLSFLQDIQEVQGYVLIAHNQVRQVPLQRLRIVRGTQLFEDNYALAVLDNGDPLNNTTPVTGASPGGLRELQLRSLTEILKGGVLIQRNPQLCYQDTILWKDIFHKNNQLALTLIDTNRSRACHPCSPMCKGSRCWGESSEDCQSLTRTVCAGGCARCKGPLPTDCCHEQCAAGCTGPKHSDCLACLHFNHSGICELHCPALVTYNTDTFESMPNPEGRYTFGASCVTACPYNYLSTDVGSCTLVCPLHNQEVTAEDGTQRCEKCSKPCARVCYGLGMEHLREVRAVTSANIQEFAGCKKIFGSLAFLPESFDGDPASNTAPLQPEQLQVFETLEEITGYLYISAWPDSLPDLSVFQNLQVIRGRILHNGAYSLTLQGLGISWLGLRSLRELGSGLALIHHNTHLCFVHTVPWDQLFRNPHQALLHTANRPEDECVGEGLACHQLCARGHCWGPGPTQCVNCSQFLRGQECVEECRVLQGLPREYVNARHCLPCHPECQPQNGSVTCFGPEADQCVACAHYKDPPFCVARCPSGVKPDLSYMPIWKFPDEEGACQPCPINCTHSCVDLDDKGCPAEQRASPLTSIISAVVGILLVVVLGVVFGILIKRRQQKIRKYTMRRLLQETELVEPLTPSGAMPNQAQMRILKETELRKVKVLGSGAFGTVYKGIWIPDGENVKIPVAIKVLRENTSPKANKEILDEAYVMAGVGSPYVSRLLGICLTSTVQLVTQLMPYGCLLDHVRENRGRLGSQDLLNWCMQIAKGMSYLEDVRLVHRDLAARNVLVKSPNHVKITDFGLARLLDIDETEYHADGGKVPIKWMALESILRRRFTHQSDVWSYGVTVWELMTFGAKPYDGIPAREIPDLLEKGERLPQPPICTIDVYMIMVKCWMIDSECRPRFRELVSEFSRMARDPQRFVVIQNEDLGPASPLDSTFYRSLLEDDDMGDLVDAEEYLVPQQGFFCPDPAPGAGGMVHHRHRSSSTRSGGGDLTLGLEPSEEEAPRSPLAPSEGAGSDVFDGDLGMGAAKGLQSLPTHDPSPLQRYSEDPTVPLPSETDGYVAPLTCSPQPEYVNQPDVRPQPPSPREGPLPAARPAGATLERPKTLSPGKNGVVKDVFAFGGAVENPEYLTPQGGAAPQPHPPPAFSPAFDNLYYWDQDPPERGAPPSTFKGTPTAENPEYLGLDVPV
SK-BR-3 tox 24h – SK-BR-3 proliferation inhibitors; SK-BR-3 viability, CellTiter-Glo ATP luminescence, 24 h; active compounds read low; viability, % at 10 µM; 0.47% of 41,000 active; AID 847;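 active = viability at or below the median of all test compounds minus 3 SD, in both replicates if run twice, cut at about 45% in these data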;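 note: 100% = median untreated cell wells and 0% = median positive control drug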
Jurkat tox 60K – cytotoxic compounds reducing Jurkat cell viability | Jurkat E6.1 viability, ATP luminescence, 48 h | 1.2% of 56,000 active | AID 463 | inhibition, % at 4 µM;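 active = inhibition above the mean inhibition of all tested compounds plus 3 SD, cut at about 28% in these data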
Active calls of the source: *; · = no result shown.

SMILES | Her2 expr inh | SK-BR-3 tox 24h | Jurkat tox 60K
COc1ccc(-n2nnnc2S(=O)(=O)CC(=O)N2CCCCC2)cc1 | -29* | · | 23
OC(CN1CCN(c2cccc(C(F)(F)F)c2)CC1)c1c[nH]c2ccccc12 (configuration not stated) | -22* | 75 | 22
Cc1cc(C(=O)CSc2nnc(Nc3ccccc3)s2)c(C)n1CC1CCCO1 (configuration not stated) | 99 | · | -2
CS(=O)(=O)c1nc(-c2ccco2)cc(C(F)(F)F)n1 | -22* | 31* | ·
CCOc1cccc(NC(=O)C2CC(=O)N(C)C(=Nc3cccc(F)c3)S2)c1 (configuration not stated) | 96 | 87 | 5
Cc1nc2ccccn2c1-c1csc(NCc2ccco2)n1 | 83 | 76 | 32*
COc1ccc(S(=O)(=O)Nc2ccccc2C(F)(F)F)cc1 | 109 | · | 1
Cc1ccc(Cl)cc1N1CCN(C(=O)COc2ccc(S(=O)(=O)NC(C)C)cc2)CC1 | 29 | · | 54*
CSc1ccc(/C=N/n2nnnc2N)cc1 | 112 | 50 | 4
COc1ccc(CNc2ccc(C(=O)O)cc2)cc1 | -30* | 108 | 5
C=CCn1cnc2c(c1=O)c1nc3ccccc3nc1n2/N=C/c1cccc(OC)c1 | 69 | 95 | 7
COc1cc(C2CC(=O)c3c([nH]c(C(=O)OCCOC(C)C)c3C)C2)cc(OC)c1OC (configuration not stated) | 81 | · | 43*
CCCCOCCCNC(=O)CN1C(=O)c2ccccc2C1=O | -21* | 96 | ·
Cc1ccccc1NS(=O)(=O)c1ccc(OCC(=O)N2CCCC2)cc1 | 64 | 98 | 4
Cc1cccc(N2CCN(C(=O)COc3cc(=O)n(C)c4ccccc34)CC2C)c1 (configuration not stated) | 94 | · | -1
CC(C)(C)OC(=O)N1CCC[C@H]1c1nnc(SCc2ccccc2F)o1 | 109 | 73 | 3
CN(CC(=O)N1CC=C(c2ccccc2)CC1)S(=O)(=O)c1cnc[nH]1 | 105 | · | 6
CCOc1ccccc1N1CCN(Cc2cccc(OC)c2O)CC1 | 109 | · | 4
O=C(c1cccc2ccccc12)N1CCN(CC2CC=CCC2)CC1 (configuration not stated) | 97 | · | -6
COc1cc2nc(N3CCN(C(=O)C4COc5ccccc5O4)CC3)nc(N)c2cc1OC (configuration not stated) | 92 | 91 | ·
Cc1cc(C)nc(SC2=CS(=O)(=O)c3ccccc32)n1 | 39 | 82 | 12
CC(C)(C)OC(=O)NCCc1nnc(SCc2ccccc2Cl)o1 | 96 | 77 | 5
CC(C)CNc1nc2c(c(=O)n(C)c(=O)n2C)n1Cc1cccc(Br)c1 | 117 | 87 | ·
CCn1cc(S(=O)(=O)CC(=O)N2CCc3ccccc32)c2ccccc21 | 1.6* | · | 2
Oc1c(CN2CCN(c3ccccn3)CC2)cc(Cl)c2cccnc12 | 53 | 75 | 45*
SMILES | Her2 expr inh | SK-BR-3 tox 24h | Jurkat tox 60K
O=C(Nc1nc(-c2cccs2)cs1)c1ccc(S(=O)(=O)N2CCCCC2)cc1 | 28 | · | 31
COc1ccccc1C(=O)NCCN1CCN(C(=O)c2ccccc2OC)CC1 | 129 | 93 | -4
CCn1c(=O)c2cc(S(=O)(=O)NC3CCCCC3)ccc2n(CC)c1=O | 82 | 92 | -1
CC1=C(C(=O)OCC2CCCO2)C(c2ccncc2)C2=C(CC(C)(C)CC2=O)N1 (configuration not stated) | 137 | · | -8
Cc1cc(NC(=O)CS(=O)(=O)c2cn(Cc3ccccc3Cl)c3ccccc23)no1 | 94 | 34* | ·
CCc1nc2c(sc3nc(N4CCOCC4)c4c(c32)CC(C)(C)OC4)c(=O)o1 | 88 | 86 | ·
O=c1c2c3nc4ccccc4nc3n(/N=C/c3cccs3)c2ncn1-c1ccccc1 | 78 | 97 | 1
CC(=O)Oc1ccccc1-c1nc(C)nc(N(C)C(C)=O)n1 | 115 | · | 0
COCCn1cnc2c(c1=O)c1nc3ccccc3nc1n2/N=C/c1cccc(OC)c1OC | -0.7* | 72 | -7
O=C(Nc1nccs1)c1ccc(S(=O)(=O)NCc2cccs2)cc1 | 88 | 117 | 9
CCOC(=O)c1c(C)oc2c1c(C(c1cccnc1)N1CCN(C)CC1)c(O)c1ccccc12 (configuration not stated) | -16* | · | 6
CN(C)c1ccc(-c2nc3ccccc3n2C)cc1 | 86 | 89 | 16
O=C(CCn1c(=O)oc2ccccc21)NCCCN1CCCC1=O | 96 | · | 1
CC#CCN(CC#CC)S(=O)(=O)c1ccc(-n2cnnn2)c(OC)c1 | 71 | 82 | 3
COc1cccc(NC(=O)CC2(CC(=O)O)CCCC2)c1 | 88 | 101 | 2
CCOc1ccc(C2c3c(oc4ccccc4c3=O)C(=O)N2c2ccccn2)cc1OC (configuration not stated) | 108 | · | -2
CCCCn1c(CN2CCN(c3cccc(Cl)c3)CC2)nc2c1c(=O)[nH]c(=O)n2C | 92 | · | 80*
COc1ccc(-c2cc(C(=O)NCCN3CCOCC3)c3ccccc3n2)c(OC)c1 | 70 | 82 | ·
CC(CCc1ccco1)NC(=O)Cn1ncc2c1-c1ccccc1OC2 (configuration not stated) | 105 | · | 4
COc1ccc(-c2[nH]ncc2-c2cnn(-c3ccccc3)c2)c(O)c1 | 154 | 107 | ·
CCOP(=O)(c1ccccc1Cl)C1(O)CCCCC1 (configuration not stated) | -28* | 82 | 2
CN1c2ccccc2C(C)(C)C12C=Cc1cc(O)ccc1O2 (configuration not stated) | 18 | · | 54*
Cc1noc(C)c1CSc1nc2[nH]ncc2c(=O)n1-c1ccccc1 | 65 | 85 | 83*
c1ccc(-c2cccc(-c3ccccn3)n2)nc1 | 54 | 75 | 87*
COc1ccc(OC)c(S(=O)(=O)N2CCC(C(=O)Nc3cccc(C(F)(F)F)c3)CC2)c1 | 44 | 86 | 5
SMILES | Her2 expr inh | SK-BR-3 tox 24h | Jurkat tox 60K
CCCc1nn(C)c2c1C(c1cccnc1)C(C#N)=C(N)O2 (configuration not stated) | 66 | 86 | ·
CCC(C)(C)NC(=O)CN(CC1CCCO1)C(=O)CCC(=O)Nc1nccs1 (configuration not stated) | 109 | 92 | -7
CC(NC(=O)c1cccnc1)c1ccc2c(c1)OCO2 (configuration not stated) | 112 | 86 | -2
COc1ccccc1N1CCN(C(c2cccs2)c2nnnn2C2CCCC2)CC1 (configuration not stated) | -30* | 92 | 13
O=C(CCSc1ccc(Cl)cc1)N1CCN(c2ncccn2)CC1 | 81 | 80 | 3
CCNC(=O)[C@@H]1CCCN1C(=O)[C@H](CCCN=C(N)N)NC(=O)[C@H](CC(C)C)NC(=O)[C@@H](CC(C)C)NC(=O)[C@H](Cc1ccc(O)cc1)NC(=O)[C@H](CO)NC(=O)[C@H](Cc1c[nH]c2ccccc12)NC(=O)[C@H](Cc1cnc[nH]1)NC(=O)[C@@H]1CCC(=O)N1 | 117 | 81 | ·
Cc1noc(C)c1CSc1nc2ccccc2c(=O)n1-c1ccc(F)cc1F | 67 | · | 92*
COc1ccc(S(=O)(=O)NCc2ccc(C(=O)O)cc2)cc1 | 96 | · | ·
CC(C)c1ccc(-c2noc(C3CCCN(C(=O)c4ccc(F)cc4F)C3)n2)cc1 (configuration not stated) | 66 | 106 | 9
O=C(CN(C(=O)CNC(=O)c1ccco1)c1ccc(Cl)c(Cl)c1)NC1CCCCC1 | 84 | 92 | 5
CC(C)c1cc(C(=O)Nc2sc3c(c2C#N)CCC3)no1 | 89 | 81 | 69*
CCN(CC)c1ccc2cc(-c3nc4ccccc4[nH]3)c(=O)oc2c1 | 90 | 42* | 4
COc1cc(NC(=O)c2ccc(S(=O)(=O)N(C)C)cc2)cc(OC)c1OC | 82 | 94 | 11
COc1cccc(C(=O)Nc2nnc(-c3cccs3)o2)c1 | 84 | · | 10
Cc1cc2c(N=O)c(NO)ccc2[nH]1 | 34 | 60 | 75*
CCOC(=O)CSc1cc(=O)n(C)c2cc(Cl)ccc12 | 73 | 70 | -2
CCN(CC)C(=O)C1CCN(Cc2ccc(Br)cc2)CC1 | 67 | 71 | 7
FC(F)(F)c1cc(-c2ccco2)nc(NCc2ccco2)n1 | 138 | 88 | ·
